Source: article PMC4336329 (PLoS ONE, 2015)
The campaign covered roughly 310,000 compounds. About 14,000 (4.5%) showed an effect of 50% or more. The effect is printed as a negative number. This excerpt belongs to a sample that is enriched for strong results.

What follows are compounds tested against human ether-à-go-go-related gene (hERG) potassium channel (human, UniProt Q12809) (assay: primary screen, population patch clamp on CHO cells stably expressing hERG; higher = less effect of the substance).
human ether-à-go-go-related gene (hERG) potassium channel, sequence (Q12809 whole entry, looked up): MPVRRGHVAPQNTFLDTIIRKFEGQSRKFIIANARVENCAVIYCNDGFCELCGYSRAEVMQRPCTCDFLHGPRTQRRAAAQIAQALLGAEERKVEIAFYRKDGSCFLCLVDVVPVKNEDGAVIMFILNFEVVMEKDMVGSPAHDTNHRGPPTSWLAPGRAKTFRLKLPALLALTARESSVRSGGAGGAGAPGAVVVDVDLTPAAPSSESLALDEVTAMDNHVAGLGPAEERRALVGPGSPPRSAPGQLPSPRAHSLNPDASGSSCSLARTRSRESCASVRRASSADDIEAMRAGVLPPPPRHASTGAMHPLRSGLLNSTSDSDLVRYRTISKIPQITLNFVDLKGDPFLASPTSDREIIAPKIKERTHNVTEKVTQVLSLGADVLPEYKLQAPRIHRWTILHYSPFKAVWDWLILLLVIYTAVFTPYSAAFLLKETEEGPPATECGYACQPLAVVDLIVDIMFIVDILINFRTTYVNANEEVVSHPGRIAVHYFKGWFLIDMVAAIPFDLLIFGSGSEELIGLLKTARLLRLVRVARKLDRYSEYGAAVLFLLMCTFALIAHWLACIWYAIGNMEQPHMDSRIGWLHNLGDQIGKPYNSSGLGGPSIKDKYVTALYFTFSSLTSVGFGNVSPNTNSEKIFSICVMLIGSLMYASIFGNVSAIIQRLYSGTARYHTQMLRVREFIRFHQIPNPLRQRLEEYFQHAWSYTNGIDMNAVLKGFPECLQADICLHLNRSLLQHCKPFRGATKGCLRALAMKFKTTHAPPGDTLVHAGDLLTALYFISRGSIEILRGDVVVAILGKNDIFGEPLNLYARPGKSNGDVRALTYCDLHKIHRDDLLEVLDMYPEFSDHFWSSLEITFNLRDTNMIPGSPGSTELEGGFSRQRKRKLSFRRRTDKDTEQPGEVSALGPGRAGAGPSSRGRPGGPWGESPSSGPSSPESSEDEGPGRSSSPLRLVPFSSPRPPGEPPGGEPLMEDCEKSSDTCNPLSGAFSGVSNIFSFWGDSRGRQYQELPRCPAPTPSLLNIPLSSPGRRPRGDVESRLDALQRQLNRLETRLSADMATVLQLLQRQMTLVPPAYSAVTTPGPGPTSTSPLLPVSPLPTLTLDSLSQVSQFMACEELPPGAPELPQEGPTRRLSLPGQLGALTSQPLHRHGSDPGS
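Also: peak tail current of the secondary pulse compared with the same well before compound.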

Point of comparison: `O=S(=O)(c1cccc(C(F)(F)F)c1)N1CCN(C(=S)NCc2ccco2)CC1`, “hERG current change (%, negative = inhibition) at 10uM” value -5.8%. Against it:
- CCCCCCCNC(=O)C1(CC2CC(c3ccc(Cl)cc3)=NO2)CCN(C(=O)C2CCCC2)CC1 (centres unmarked) — lower, -55.8%
- CCCCCCCNC(=O)C1(CC2CC(c3ccc(Cl)cc3)=NO2)CCN(C(=O)C2(C)CC2)CC1 (centres unmarked) — lower, -55.8%
- CCCCCCCNC(=O)C1(CC2CC(c3ccc(Cl)cc3)=NO2)CCN(C(=O)OC(C)(C)C)CC1 (centres unmarked) — higher, 21.1%
- COc1ccc(CC(=O)NCc2ccc(F)cc2)cc1S(=O)(=O)N1CCOCC1 — lower, -8.29%
- CCCn1c2ccccc2c2cnn(CC(=O)NCCN(CC)CC)c(=O)c21 — lower, -66.6%
- CCCn1c2ccccc2c2cnn(CC(=O)NCCOC)c(=O)c21 — higher, -5.71%
- CCCn1c2ccccc2c2cnn(CC(=O)NC(C)CC)c(=O)c21 (centres unmarked) — higher, 7.84%
- CCCn1c2ccccc2c2cnn(CC(=O)NCCN(C)C)c(=O)c21 — lower, -60.1%
- CCCn1c2ccccc2c2cnn(CC(=O)N(CC)CC)c(=O)c21 — higher, -2.37%
- CCCn1c2ccccc2c2cnn(CC(=O)OC)c(=O)c21 — higher, -0.361%
- Cc1ccc(S(=O)(=O)N2CCN(CC(=O)N(CC(C)C)c3c(N)n(CC(C)C)c(=O)[nH]c3=O)CC2)c(C)c1 — higher, 12.7%
- O=[N+]([O-])c1cc([As](=O)(O)O)ccc1O — higher, 19.8%
- Cc1csc(NC(=O)c2ccc(C)c([N+](=O)[O-])c2)n1 — lower, -41.6%
- Cc1nn2cc(-c3ccc(Cl)cc3)cnc2c1Br — higher, 10.3%
- Cc1ccc(NC(=O)C2Oc3ccccc3OC2C)cc1 (centres unmarked) — higher, 8.68%
- CCCCC(=O)NC(=S)Nc1c(C)cc(Br)cc1C — higher, 2.71%
- Cc1ccc(CNS(=O)(=O)c2ccc3c(c2)NC(=O)C(C)S3)cc1 (centres unmarked) — higher, -1.22%
- COc1ccc(C(=O)Nc2ccnn2C2CCN(C(=O)c3cnsn3)CC2)cc1 — lower, -11.5%
- COc1ccccc1C(=O)Nc1ccnn1C1CCN(C(=O)c2ccoc2)CC1 — lower, -47.4%
- COc1ccccc1C(=O)Nc1ccnn1C1CCN(C(C)CSC)CC1 (centres unmarked) — lower, -67%
- COCC(=O)N1CCC(n2nccc2NC(=O)c2ccccc2OC)CC1 — higher, -1.85%
- COc1ccc(C(=O)Nc2ccnn2C2CCN(C(C)CSC)CC2)cc1 (centres unmarked) — higher, 1.28%
- COc1ccccc1C(=O)Nc1ccnn1C1CCN(C(=O)C(C)(C)C)CC1 — lower, -50.4%
- COc1ccccc1C(=O)Nc1ccnn1C1CCN(C)CC1 — lower, -32.7%
- COc1ccccc1C(=O)Nc1ccnn1C1CCN(C(=O)c2ccoc2C)CC1 — lower, -62.9%
- COc1ccccc1C(=O)Nc1ccnn1C1CCN(C(=O)c2cnsn2)CC1 — lower, -62.2%
- COc1ccccc1C(=O)Nc1ccnn1C1CCN(C(=O)C2CCOC2)CC1 (centres unmarked) — lower, -35.9%
- CSCC(C)N1CCC(n2nccc2NC(=O)c2ccccc2C)CC1 (centres unmarked) — lower, -16.6%
- Cc1ccccc1C(=O)Nc1ccnn1C1CCN(C(=O)c2cnsn2)CC1 — lower, -30.4%
- COc1ccc(-c2noc(CSc3nc(N)cc(=O)[nH]3)n2)cc1 — higher, 0.145%
- OCCC1CN(CC#Cc2ccccc2)CCN1Cc1ccccc1F (centres unmarked) — lower, -7.93%
- Cc1[nH]c2ccccc2c1SCCN — higher, 2.5%
- CC(=O)N1c2ccc(S(=O)(=O)N(C)CC(=O)NC3CCCC3)cc2CC1C (centres unmarked) — lower, -23.1%
- COC(=O)C1=C(c2ccc(Cl)c(C(F)(F)F)c2)C[C@@H]2CC[C@H]1N2C(=O)NCc1ccc2c(c1)OCO2 — lower, -12.9%
- Cc1cc(-n2nc(C)cc2C)n2ncc(-c3ccccc3)c2n1 — higher, 16.2%
- CC(=O)c1cnc2c(-c3ccc(Cl)cc3)cnn2c1C — higher, -1.45%
- CCc1ccccc1N(C(=O)Cn1nnc2ccccc21)C(C(=O)NCCOC)c1ccco1 (centres unmarked) — lower, -7.99%
- CCOC(=O)c1ccc(NC(=O)c2sc3nc4n(c(=O)c3c2C)CCC4)cc1 — higher, 8.82%
- N#CCCOC1(C#CCN2CCCC2)CCCCC1 — higher, 19.6%
- Cc1ccc(O)c(C(CC(=O)NC(C)C)c2ccccc2)c1 (centres unmarked) — higher, 6.85%
- COCCCN1CN(Cc2ccccc2)CNC1=S — higher, 5.46%
- O=C(Nc1nnc(CSCc2ccccc2F)s1)c1cccc([N+](=O)[O-])c1 — higher, -0.45%
- COc1ccc(C(=O)Nc2ccnn2C2CCN(C3CCC3)CC2)cc1 — higher, 20.7%
- Cc1ccccc1C(=O)Nc1ccnn1C1CCN(C2CCSCC2)CC1 — lower, -49.5%
- COc1ccccc1C(=O)Nc1ccnn1C1CCN(C2CCSCC2)CC1 — lower, -70.9%
- CCCC1=Nc2cc(C(=O)N3CCC(C(N)=O)CC3)ccc2Sc2ccccc21 — higher, 4.75%
- O=C(/C=C/c1ccc(OC2CSC2)cc1)c1ccccc1 — higher, 10.1%
- CC(=O)Nc1cccc(C(=O)Nc2ccc(S(=O)(=O)NC3=NCCCCC3)cc2)c1 — higher, 17%
- O=C(COc1ccc(Cl)cc1)NCc1nnc2c3ccccc3c(-c3ccccc3)nn12 — lower, -66.9%
- O=C(COc1ccc(Cl)cc1)NCc1ccccc1 — lower, -10.4%
- O=C(COc1ccccc1)NCc1ccccc1 — higher, 4.64%
- O=C(COc1ccccc1)NCc1n[nH]c(=S)n1-c1ccccc1 — higher, 17.5%
- O=C(COc1ccc(Cl)cc1)NCc1n[nH]c(=O)c2ccccc12 — lower, -13%
- O=C(COc1ccccc1)NCc1nnc2c3ccccc3c(-c3ccccc3)nn12 — lower, -64.6%
- CCc1cccc(NC(=O)C2CCCN(S(=O)(=O)c3cccnc3)C2)c1 (centres unmarked) — higher, -5.51%
